Assay results as given in the supplement of paper PMC13094657.
± gives the standard deviation of the averaged measurements.

Key:
[1] = test system: MDA-MB-231; test: cell viability relative to vehicle unstimulated control (fraction); higher = more viable cells; details: pre-treatment time: 18 h then 24 h IFNg/TNF
[2] = test system: MDA-MB-231; test: kynurenine production, fold change vs DMSO IFNg/TNF control; higher = more kynurenine produced (less inhibition); details: pre-treatment time: 18 h then 24 h IFNg/TNF
Method in brief: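 Fold change over cytokine-stimulated vehicle wells on the same plate is the measure used for kynurenine production, averaged across duplicate plates in the first screening round. MDA-MB-231 cells, seeded 24 h beforehand at 7 × 10^4/well in 96-well plates, were pre-treated 18 h with each natural product in 0.1% DMSO and stimulated 24 h at 37°C with IFNγ (1 U/ml) and TNF (6.25 ng/ml). Supernatants were read at 492 nm following trichloroacetic acid and p-dimethylaminobenzaldehyde treatment, against 0–100 μM standards.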
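For cell viability relative to vehicle unstimulated control in this document: viability of the cells left after supernatant collection, read with Deep Blue dye added for 4 h, as absorbance at 570 nm minus 600 nm.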

Row | SMILES | cell viability [1] | kynurenine production [2]
1 | C[C@@H]1O[C@@H](O[C@H]2[C@H](Oc3cc(O)c4c(c3)O[C@H](c3ccc(O)cc3)CC4=O)O[C@H](CO)[C@@H](O)[C@@H]2O)[C@H](O)[C@H](O)[C@H]1O [Naringin] (compound dose: 10 uM) | 1.02 ± 0.015 | 1.15 ± 0.036
2 | CC1(C)C(O[C@@H]2OC[C@@H](O)[C@H](O)[C@H]2O)CC[C@]23CC24CC[C@]2(C)[C@@H]([C@@]5(C)CC[C@@H](C(C)(C)O)O5)[C@H](O)C[C@@]2(C)C4C[C@@H](O[C@@H]2O[C@H](CO)[C@@H](O)[C@H](O)[C@H]2O)C13 (some centres not stated) [Astragaloside IV] (compound dose: 10 uM) | 1.05 ± 0.022 | 0.878 ± 0.068
3 | CC1=CCC2C[C@H]1C2(C)C [(1R)-α-Pinene] (compound dose: 10 uM) | 0.932 ± 0.081 | 0.79 ± 0.12
4 | C=C(CCC=C(C)C)[C@H]1CC[C@]2(C)[C@@H]1[C@H](O)C[C@@H]1[C@@]3(C)CC[C@H](O)C(C)(C)[C@@H]3[C@@H](O[C@@H]3O[C@H](CO)[C@@H](O)[C@H](O)[C@H]3O)C[C@]12C [Ginsenoside Rk3] (compound dose: 10 uM) | 0.96 ± 0.035 | 0.81 ± 0.11
5 | CC1(C)O[C@H]2CC(=O)OC[C@]23[C@H]2CC[C@@]4(C)[C@H](c5ccoc5)OC(=O)[C@H]5O[C@]54[C@]2(C)C(=O)C[C@@H]13 [Limonin] (compound dose: 10 uM) | 0.9819 ± 0.0068 | 0.86 ± 0.3
6 | Cc1ccc(C(C)C)cc2c(C)ccc1-2 [Guaiazulene] (compound dose: 10 uM) | 1.1 ± 0.013 | 0.915 ± 0.21
7 | C=C1C[C@]23C[C@@]1(O)CC[C@H]2[C@@]12C=C[C@H](O)[C@@](C)(C(=O)O1)[C@H]2[C@@H]3C(=O)O [Gibberellic acid] (compound dose: 10 uM) | 0.951 ± 0.013 | 0.799 ± 0.11
8 | CC(C)=CCC[C@](C)(O[C@@H]1O[C@H](CO)[C@@H](O)[C@H](O)[C@H]1O)[C@H]1CC[C@]2(C)[C@@H]1[C@H](O)C[C@@H]1[C@@]3(C)CC[C@H](O)C(C)(C)[C@@H]3[C@@H](O[C@@H]3O[C@H](CO)[C@@H](O)[C@H](O)[C@H]3O)C[C@]12C [Ginsenoside Rg1] (compound dose: 10 uM) | 0.975 ± 0.025 | 0.782 ± 0.22
9 | C[C@@H]1O[C@@H](O[C@H]2[C@H](OC(=O)[C@]34CCC(C)(C)C[C@H]3C3=CC[C@@H]5[C@@]6(C)C[C@H](O)[C@H](O[C@@H]7O[C@H](CO)[C@@H](O)[C@H](O)[C@H]7O)C(CO)(CO)[C@@H]6CC[C@@]5(C)[C@]3(C)C[C@H]4O)OC[C@H](O)[C@@H]2O)[C@H](O)[C@H](O)[C@H]1O[C@@H]1OC[C@@H](O)[C@H](O)[C@H]1O [Deapioplatycodin D] (compound dose: 10 uM) | 0.93 ± 0.031 | 0.643 ± 0.13
10 | COc1cc2c(cc1O)C(Cc1ccc(O)cc1)NCC2 (configuration not stated) [Coclaurine] (compound dose: 10 uM) | 0.988 ± 0.044 | 1.04 ± 0.062
11 | C=C1C[C@@]23CC[C@H]4[C@@](C)(CCC[C@@]4(C)C(=O)O[C@@H]4O[C@H](CO)[C@@H](O)[C@H](O)[C@H]4O[C@@H]4O[C@H](CO)[C@@H](O)[C@H](O)[C@H]4O)[C@@H]2CC[C@]1(O[C@@H]1O[C@H](CO)[C@@H](O)[C@H](O[C@@H]2O[C@H](CO)[C@@H](O)[C@H](O)[C@H]2O)[C@H]1O[C@@H]1O[C@H](CO)[C@@H](O)[C@H](O)[C@H]1O)C3 [Rebaudioside D] (compound dose: 10 uM) | 0.931 ± 0.038 | 0.9927 ± 0.0066
12 | CC1(C)CC[C@]2(C(=O)O)CC[C@]3(C)C(=CC[C@@H]4[C@@]5(C)CCC(=O)C(C)(C)[C@@H]5CC[C@]43C)[C@@H]2C1 [Oleanonic acid] (compound dose: 10 uM) | 0.957 ± 0.031 | 1.136 ± 0.0017
13 | COC(=O)C1=CO[C@@H](O[C@@H]2O[C@H](CO)[C@@H](O)[C@H](O)[C@H]2O)[C@H]2[C@@H]1[C@H](O)C[C@]2(C)O [Shanzhiside methyl ester] (compound dose: 10 uM) | 1.007 ± 0.0034 | 0.998 ± 0.16
14 | C=CC(=C)CCC=C(C)C [Myrcene] (compound dose: 10 uM) | 1.02 ± 0.055 | 0.867 ± 0.1
15 | CC(C)=CCC[C@](C)(O[C@@H]1O[C@H](CO[C@@H]2O[C@H](CO)[C@@H](O)[C@H](O)[C@H]2O)[C@@H](O)[C@H](O)[C@H]1O)[C@H]1CC[C@]2(C)[C@@H]1[C@H](O)C[C@@H]1[C@@]3(C)CC[C@H](O[C@@H]4O[C@H](CO)[C@@H](O)[C@H](O)[C@H]4O[C@@H]4O[C@H](CO)[C@@H](O)[C@H](O)[C@H]4O)C(C)(C)[C@@H]3CC[C@]12C [Ginsenoside Rb1] (compound dose: 10 uM) | 1.02 | 1.08 ± 0.11
16 | CC1=C[C@H]2[C@@H](CC1)[C@H](C)CC[C@H]2[C@@H](C)C(=O)O [Dihydroartemisinic acid] (compound dose: 10 uM) | 1.107 ± 0.0025 | 0.998 ± 0.035
17 | CC1=CC23C(=O)C(C=C4COC(C)(C)OC4C24OC(C)(C)OC14)C1C(CC3C)C1(C)C (configuration not stated) [Ingenol-3,4:5,20-diacetonide] (compound dose: 10 uM) | 1.04 ± 0.022 | 1.11 ± 0.045

Row | SMILES | cell viability [1] | kynurenine production [2]
18 | C=C(C)[C@@H]1CC=C(C)CC1 [(-)-Limonene] (compound dose: 10 uM) | 1.1 ± 0.035 | 0.935 ± 0.21
19 | CC(C)=CCC[C@](C)(O[C@@H]1O[C@H](CO)[C@@H](O)[C@H](O)[C@H]1O)[C@H]1CC[C@]2(C)[C@@H]1[C@H](O)C[C@@H]1[C@@]3(C)CC[C@H](O)C(C)(C)[C@@H]3[C@@H](O)C[C@]12C [Ginsenoside F1] (compound dose: 10 uM) | 0.982 ± 0.05 | 1.13 ± 0.066
20 | C[C@@]12C[C@@]3(O)O[C@@H](O1)[C@]1(COC(=O)c4ccccc4)[C@H]3C[C@@]12O[C@@H]1O[C@H](CO)[C@@H](O)[C@H](O)[C@H]1O [Paeoniflorin] (compound dose: 10 uM) | 1.03 ± 0.16 | 1.34 ± 0.27
21 | CC(=O)OCC1=CCC2C(C=C(C)C(=O)C3(OC(C)=O)CC(C)C(OC(=O)c4ccccc4)C3C1OC(C)=O)C2(C)C (configuration not stated) [Euphorbia factor L7b] (compound dose: 10 uM) | 1.07 ± 0.03 | 0.936 ± 0.035
22 | C=C1C[C@@]23CC[C@H]4[C@@](C)(CCC[C@@]4(C)C(=O)O)[C@@H]2CC[C@@H]1C3 [Kaurenoic acid] (compound dose: 10 uM) | 1.006 ± 0.0069 | 0.878 ± 0.12
23 | CC(C)=CCC[C@](C)(O)[C@@H]1CC=C(C)CC1 [Levomenol] (compound dose: 10 uM) | 0.676 ± 0.54 | 1.16 ± 0.056
24 | C[C@@H]1CC[C@]2(C(=O)O[C@@H]3O[C@H](CO)[C@@H](O)[C@H](O)[C@H]3O)CC[C@]3(C)C(=CC[C@@H]4[C@@]5(C)C[C@@H](O)[C@H](O)C(C)(C)[C@@H]5CC[C@]43C)[C@@H]2[C@]1(C)O [Rosamultin] (compound dose: 10 uM) | 1 ± 0.077 | 1.09 ± 0.26
25 | COc1ccc([C@H]2OC[C@H]3[C@@H]2CO[C@H]3c2ccc(O[C@@H]3O[C@H](CO)[C@@H](O)[C@H](O)[C@H]3O)c(OC)c2)cc1OC [Phillyrin] (compound dose: 10 uM) | 0.978 ± 0.024 | 0.866 ± 0.16
26 | C=C(C)[C@@H]1CC[C@@H](C)[C@@H]2CCC(C)=C[C@@H]21 [Amorpha-4,11-diene] (compound dose: 10 uM) | 1.01 ± 0.06 | 0.961 ± 0.19
27 | C=C1CC[C@H]2C(=C)CC[C@H]3C(=C)C(=O)O[C@@H]3[C@@H]12 [Dehydrocostus Lactone] (compound dose: 10 uM) | 0.933 ± 0.08 | 0.398 ± 0.079
28 | COc1cc2c(=O)c3c(O)c([C@@H]4O[C@H](CO[C@@H]5OC[C@](O)(CO)[C@H]5O)[C@@H](O)[C@H](O)[C@H]4O)c(O)cc3oc2cc1O [Polygalaxanthone III] (compound dose: 10 uM) | 1 ± 0.048 | 1.01 ± 0.037
29 | CC(C)=CC/C=C(/C)[C@H]1CC[C@@]2(C)[C@@H]1[C@@H](O)CC1[C@@]3(C)CCC(O[C@@H]4O[C@H](CO)[C@@H](O)[C@H](O)[C@H]4O)C(C)(C)C3CC[C@]12C (some centres not stated) [Ginsenoside Rh3] (compound dose: 10 uM) |  | 0.858 ± 0.029
30 | CC(=O)OCC1=CO[C@@H](OC(=O)CC(C)C)[C@H]2C1=C[C@H](OC(=O)CC(C)C)[C@]21CO1 [Valepotriate] (compound dose: 10 uM) | 0.185 ± 0.028 | 0.321 ± 0.04
31 | CC(C)=CC/C=C(\C)[C@H]1CC[C@]2(C)[C@@H]1[C@H](O)C[C@@H]1[C@@]3(C)CC[C@H](O[C@@H]4O[C@H](CO)[C@@H](O)[C@H](O)[C@H]4O[C@@H]4O[C@H](CO)[C@@H](O)[C@H](O)[C@H]4O)C(C)(C)[C@@H]3CC[C@]12C [Ginsenoside Rg5] (compound dose: 10 uM) | 0.906 ± 0.032 | 0.876 ± 0.12
32 | CC1(C)CC[C@]2(C(=O)O)CC[C@]3(C)C(=CC[C@@H]4[C@@]5(C)CC[C@H](O[C@@H]6O[C@H](C(=O)O)[C@@H](O)[C@H](O)[C@H]6O[C@@H]6O[C@H](CO)[C@@H](O)[C@H](O)[C@H]6O)C(C)(C)[C@@H]5CC[C@]43C)[C@@H]2C1 [Zingibroside R1] (compound dose: 10 uM) | 1.19 ± 0.15 | 1.06 ± 0.15
33 | Cc1ccc(C(C)C)cc1O [Carvacrol] (compound dose: 10 uM) | 1.06 ± 0.036 | 0.855 ± 0.035
34 | C/C=C(/C)C(=O)O[C@H]1[C@H](OC(C)=O)[C@@]2(CO)C(CC1(C)C)C1=CCC3[C@@]4(C)CCC(O[C@@H]5O[C@H](C(=O)O)[C@@H](O[C@@H]6O[C@H](CO)[C@@H](O)[C@H](O)[C@H]6O)[C@H](O)[C@H]5O[C@@H]5O[C@H](CO)[C@@H](O)[C@H](O)[C@H]5O)[C@](C)(CO)C4CC[C@@]3(C)[C@]1(C)C[C@H]2O.C/C=C(\C)C(=O)O[C@H]1[C@H](OC(C)=O)[C@@]2(CO)C(CC1(C)C)C1=CCC3[C@@]4(C)CCC(O[C@@H]5O[C@H](C(=O)O)[C@@H](O[C@@H]6O[C@H](CO)[C@@H](O)[C@H](O)[C@H]6O)[C@H](O)[C@H]5O[C@@H]5O[C@H](CO)[C@@H](O)[C@H](O)[C@H]5O)[C@](C)(CO)C4CC[C@@]3(C)[C@]1(C)C[C@H]2O (some centres not stated) [Escin] (compound dose: 10 uM) | 0.911 ± 0.11 | 1.14 ± 0.1
